Data on 16 compounds can be found in PubChem BioAssay AID2061166 (Soto Lab, Mitchell Center for Alzheimers Disease and …, 2025).

Unmarked numbers belong to inactive results.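 The calls were made as follows: active = mean tau seeding fluorescence area under 1% of vehicle, meaning inhibition above a set limit; inactive = the rest.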

The target in this test is Microtubule-associated protein tau (Homo sapiens) (UniProt P10636). Nature of the test: blockers of AD brain-seeded tau fibril growth – biochemical, seed amplification, ThT fluorescence, primary screen (AID 2061166). The settings on record: Recombinant tau seeded by AD brain, ThT fluorescence AUC; at 100 µM; hits give high values.
Chain of Microtubule-associated protein tau (Homo sapiens) (P10636 whole entry, looked up): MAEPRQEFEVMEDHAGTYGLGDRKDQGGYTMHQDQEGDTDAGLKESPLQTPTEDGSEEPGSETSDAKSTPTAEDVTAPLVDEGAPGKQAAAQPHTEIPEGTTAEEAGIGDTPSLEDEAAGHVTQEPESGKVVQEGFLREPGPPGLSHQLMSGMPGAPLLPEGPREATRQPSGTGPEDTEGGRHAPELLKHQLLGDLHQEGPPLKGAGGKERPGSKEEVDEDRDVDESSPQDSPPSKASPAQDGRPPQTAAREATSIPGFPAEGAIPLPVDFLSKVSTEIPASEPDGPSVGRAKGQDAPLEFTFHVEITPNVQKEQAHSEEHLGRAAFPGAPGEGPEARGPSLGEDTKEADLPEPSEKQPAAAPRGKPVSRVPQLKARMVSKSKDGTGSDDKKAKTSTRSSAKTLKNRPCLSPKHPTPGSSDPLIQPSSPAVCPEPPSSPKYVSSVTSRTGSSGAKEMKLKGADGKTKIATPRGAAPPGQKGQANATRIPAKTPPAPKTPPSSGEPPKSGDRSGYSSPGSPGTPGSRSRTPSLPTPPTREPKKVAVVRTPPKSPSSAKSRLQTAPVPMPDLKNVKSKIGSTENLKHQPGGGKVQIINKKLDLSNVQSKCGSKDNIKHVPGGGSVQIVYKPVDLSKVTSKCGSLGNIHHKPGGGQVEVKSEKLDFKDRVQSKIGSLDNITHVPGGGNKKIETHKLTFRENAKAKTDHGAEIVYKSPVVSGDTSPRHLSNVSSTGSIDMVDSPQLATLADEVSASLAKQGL
With `CN(CCOc1ccc(CC2SC(=O)NC2=O)cc1)c1ccccn1` (stereo unspecified), the inhibition (usually the relative decrease from the control value, in per cent) is -61%. For `CC1(C)CCC2(C(=O)O)CCC3(C)C(=CCC4C5(C)CCC(O)C(C)(CO)C5CCC43C)C2C1` (stereo unspecified), the inhibition was 65%. In the case of `CCc1c2c(nc3ccc(OC(=O)N4CCC(N5CCCCC5)CC4)cc13)-c1cc3c(c(=O)n1C2)COC(=O)C3(O)CC` (stereo unspecified), the inhibition was 46.1%. As to `CCN(CC)CC#CCOC(=O)C(O)(c1ccccc1)C1CCCCC1` (stereo unspecified), the inhibition is -0.433%. On to `CCCCCCCCc1ccc(CCC(N)(CO)CO)cc1`, for which the inhibition was 59.3%. Turning to `O=C1CSC(=S)N1`, the inhibition is -4.3%.

In the case of `O=S(=O)(O)c1cc(S(=O)(=O)O)c2c(N=Nc3ccccc3)c(O)ccc2c1`, the inhibition is 39%.

As to `COc1ccc(C2CNC(=O)C2)cc1OC1CCCC1` (stereo unspecified), the inhibition was 16.3%. `O=C(c1cc(O)c(O)c(O)c1)c1ccc(O)c(O)c1O`: the inhibition is 97.9%.

Turning to `Cc1ccsc1C(=CCCN1CCCC(C(=O)O)C1)c1sccc1C` (stereo unspecified), the inhibition was 3.27%.

With `COc1cc2nc(N(C)CCCNC(=O)C3CCCO3)nc(N)c2cc1OC` (stereo unspecified), the inhibition is 17.4%. For the compound `CCCOC(C(=O)OC1CCN(C)CC1)(c1ccccc1)c1ccccc1`, the inhibition was 26.4%. Turning to `COC(=O)C1=COC(OC2OC(CO)C(O)C(O)C2O)C2C1CC(O)C2C` (stereo unspecified), the inhibition is -52.1%. For `CCN1CCN(Cc2ccc(Nc3ncc(F)c(-c4cc(F)c5nc(C)n(C(C)C)c5c4)n3)nc2)CC1`, the inhibition is 15.2%. Take `CCOc1nc2cccc(C(=O)O)c2n1Cc1ccc(-c2ccccc2-c2nn[nH]n2)cc1`: the inhibition is 36.2%. For `CC1=NN(c2ccccc2)C(=O)C1`, the inhibition was 48.4%.
